# Measurements from PubChem BioAssay (NCATS).
# The source made the active and inactive calls. Where a call stands in place of a potency, no number is given. Calls follow the shape of the dose curve; as a rule, active = well fitted inhibition curve with a large enough effect; inconclusive = small, poorly fitted or top-dose-only effect; inactive = no such curve, though single readings can be large or run the other way.
# Molecular target: Pyruvate kinase (Leishmania mexicana) (UniProt Q27686)
# Assay: qHTS Validation Assay for Inhibitors of Leishmania Mexicana Pyruvate Kinase (AID 945)
# Conditions: purified L. mexicana pyruvate kinase, enzyme activity, E451W mutant enzyme; series mostly up to 57.5 µM
# Source text: NIH Molecular Libraries Screening Centers Network [MLSCN]
# NIH Chemical Genomics Center [NCGC]
# PI names: Malcom Walkinshaw, Hugh Morgan and Linda Gilmore
# University of Edinburgh, Edinburgh, UK
# Species of Leishmania are responsible for a wide spectrum of diseases throughout the tropics and subtropics, ranging from self-healing ulcers to highly disfiguring lesions and serious, often lethal visceral diseases, such as kala-azar. In Leishmania spp. it has been shown that both sugar uptake and gluconeogenesis are necessary to synthesize sufficient hexose-phosphate required for the production of glycoconjugates and the intracellular polysaccharide mannan which are essential for both replication and virulence of the parasites. Therefore, most of the enzymes participating in glycolysis and gluconeogenesis are expected to be essential (Naderer et al., 2006). The assay described here targets pyruvate kinase from Leishmania mexicania (LmPYK) that was obtained as a highly purified preparation from the University of Edinburgh (E451W mutant was provided). A 1536 well assay protocol was set up and validated by screening the LOPAC library in triplicate as an eight point concentration-titration series using the qHTS platform developed at the NCGC.
# NCGC Assay Protocol Summary:
# Three uL of substrate mix (final concentrations, 50 mM imidazole pH 7.2, 50 mM KCl, 7 mM MgCl2, 0.5 mM PEP, 0.1 mM ADP, 0.01% Tween 20, 0.05% BSA) was dispensed into white solid medium binding Greiner 1536 well plates. 23 nL of compound were delivered by a pin tool and 1 uL of enzyme mix (final concentration, 0.2 nM LmPYK, 50 mM imidazole pH 7.2, 0.05% BSA) was added. Plates were covered with stainless steel gasket-lined lids and incubated at room temperature for 1 hour. Two uL of detection and kinase stop mix (PKLight, Lonza) was added, and luminescence read by a ViewLux (Perkin Elmer) at 2 second exposure/plate using 2x binning. Controls on each plate were as follows: column 1, sixteen-point titration (1:2 dilutions) in duplicate the LmPK activator LOPAC-C8145 beginning at 57 uM final concentration; column 2, sixteen-point titration (1:2 dilutions) in duplicate activator LOPAC-S4063 beginning at 57 uM final concentration; column 3, column 4 DMSO only. Data were normalized to the neutral control (column 3).
# Potency is read from the fitted curve at half-maximal effect.
# Sequence of Pyruvate kinase (Leishmania mexicana) (Q27686 2-499 E452W): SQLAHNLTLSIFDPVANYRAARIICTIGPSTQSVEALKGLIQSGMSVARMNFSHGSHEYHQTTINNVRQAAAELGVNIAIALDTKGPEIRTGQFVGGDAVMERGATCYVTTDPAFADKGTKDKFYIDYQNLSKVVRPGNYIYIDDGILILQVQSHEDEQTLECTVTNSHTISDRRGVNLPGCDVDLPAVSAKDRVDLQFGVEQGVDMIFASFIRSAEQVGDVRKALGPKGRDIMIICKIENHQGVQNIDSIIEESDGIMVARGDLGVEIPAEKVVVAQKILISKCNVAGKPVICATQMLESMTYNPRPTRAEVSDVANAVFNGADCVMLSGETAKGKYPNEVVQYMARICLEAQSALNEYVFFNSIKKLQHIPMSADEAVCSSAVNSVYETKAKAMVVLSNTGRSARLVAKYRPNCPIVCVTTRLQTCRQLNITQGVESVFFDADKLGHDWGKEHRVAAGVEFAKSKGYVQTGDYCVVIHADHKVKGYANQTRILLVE
row,SMILES,Potency
1,Cn1cnc2c(NC3CCCC3)ncnc21,inactive
2,COC(=O)C1=C(C)NC(C)=C([N+](=O)[O-])[C@H]1c1ccccc1C(F)(F)F,inactive
3,C=CCN1CCc2cc(O)c(O)cc2[C@H](c2ccccc2)C1,inactive
4,CN(C)C/C=C(\c1ccc(Br)cc1)c1cccnc1,inactive
5,CC(C)(C)NC[C@H](O)c1ccc(O)c(CO)c1,inactive
6,CCCCOc1cc(C[C@@H]2CNC(=O)N2)ccc1OC,inactive
7,CCOC(=O)[C@@]12C[C@@H]1/C(=N/O)c1ccccc1O2,inactive
8,C[C@@H]1CNCCN1S(=O)(=O)c1cccc2cnccc12,inactive
9,NCCCCCCNS(=O)(=O)c1cccc2c(Cl)cccc12,inactive
10,CC(C)(C)c1ccc(S(=O)(=O)/C=C\C#N)cc1,inactive
11,CC(N)=NCCCC[C@H](N)C(=O)O,inactive
12,NC(N)=NN=Cc1c(Cl)cccc1Cl,inactive
13,O=C1N=C(O)CN1/N=C\c1ccc(-c2ccc([N+](=O)[O-])cc2)o1,inactive
14,C[C@@H]1CCN=C(N)S1,inactive
15,N#CC(=C(/N)Sc1ccccc1N)/C(C#N)=C(/N)Sc1ccccc1N,inactive
16,C[C@@H]([C@H](O)c1ccc(O)cc1)N1CCC(Cc2ccccc2)CC1,inactive
17,COc1cc2c(cc1C(F)(F)F)N(C(=O)Nc1cc(F)cc(-c3cccnc3)c1)CC2,inactive
18,C[C@@](N)(C(=O)O)c1ccc(C(=O)O)cc1,inactive
19,C[C@]12CC3CC(N)(C1)C[C@@](C)(C3)C2,inactive
20,C[C@@H](CCc1ccc(O)cc1)NCCc1ccc(O)c(O)c1,inactive

row,SMILES,Potency
1,Cc1cccc(/C=C\c2ccccc2)n1,15.8 µM (active)
2,C[N+](C)(C)CCC(=O)c1cccc2ccccc12,inactive
3,C[C@@H]1C[C@@H]2[C@H]3CCC4=CC(=O)C=C[C@]4(C)[C@]3(F)[C@@H](O)C[C@@]2(C)[C@@]1(O)C(=O)CO,inactive
4,Cc1cccc([C@@H]2CN(C)CCc3c2cc(O)c(O)c3Cl)c1,inactive
5,CN(C)CCCCSC(=N)N,inactive
6,CC(N)=NCc1cccc(CN)c1,inactive
7,Oc1cc2c(cc1O)[C@H](c1ccccc1)CNCC2,inactive
8,CC[C@H](C)N(C)C(=O)c1cc2ccccc2c(-c2ccccc2Cl)n1,inactive
9,CCCCCCCCCCCCCCCC(=O)O[C@H](CC(=O)O)C[N+](C)(C)C,inactive
10,CC(N)=NCCC[C@H](N)C(=O)O,inactive
11,COc1ccccc1N1CCN(C[C@@H](O)COc2cccc3ccccc23)CC1,inactive
12,O=C(NC[C@H]1CCCCN1)c1cc(OCC(F)(F)F)ccc1OCC(F)(F)F,inactive
13,O=C(O)c1cc(=O)c2ccc(Cl)cc2[nH]1,inactive
14,CC(C)(C)NC[C@H](O)COc1cccc2[nH]c(=O)[nH]c12,inactive
15,N[C@@H](CO)C(=O)O,inactive
16,CC(C)NC[C@H](O)c1ccc(NS(C)(=O)=O)cc1,inactive
17,N[C@@H]1CCN(O)C1=O,inactive
18,S=C(S)O[C@@H]1C[C@@H]2C[C@H]1[C@@H]1CCC[C@H]21,inactive
19,COc1cccc(OC)c1OCCNC[C@@H]1COc2ccccc2O1,inactive
20,C=C[C@H](N)CCC(=O)O,inactive
